Laboratory results from PubChem BioAssay.
Activity calls are given as the source filed them.

Legend:
Albumin (Bos taurus) = Albumin (Bos taurus) (UniProt P02769); assay: compounds binding labelled BSA control protein – biochemical, small-molecule microarray, Alexa647 label, 635/667 nm fluorescence, artefact control for SMM control protein annotation, profiling panel (AID 1118); details: BSA-A647 binding, fluorescence 635 nm, higher = more signal;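 further: score merges 667 nm emission intensity and signal-to-noise per printed compound spot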
Sequence of Albumin (Bos taurus) (P02769 whole entry, looked up): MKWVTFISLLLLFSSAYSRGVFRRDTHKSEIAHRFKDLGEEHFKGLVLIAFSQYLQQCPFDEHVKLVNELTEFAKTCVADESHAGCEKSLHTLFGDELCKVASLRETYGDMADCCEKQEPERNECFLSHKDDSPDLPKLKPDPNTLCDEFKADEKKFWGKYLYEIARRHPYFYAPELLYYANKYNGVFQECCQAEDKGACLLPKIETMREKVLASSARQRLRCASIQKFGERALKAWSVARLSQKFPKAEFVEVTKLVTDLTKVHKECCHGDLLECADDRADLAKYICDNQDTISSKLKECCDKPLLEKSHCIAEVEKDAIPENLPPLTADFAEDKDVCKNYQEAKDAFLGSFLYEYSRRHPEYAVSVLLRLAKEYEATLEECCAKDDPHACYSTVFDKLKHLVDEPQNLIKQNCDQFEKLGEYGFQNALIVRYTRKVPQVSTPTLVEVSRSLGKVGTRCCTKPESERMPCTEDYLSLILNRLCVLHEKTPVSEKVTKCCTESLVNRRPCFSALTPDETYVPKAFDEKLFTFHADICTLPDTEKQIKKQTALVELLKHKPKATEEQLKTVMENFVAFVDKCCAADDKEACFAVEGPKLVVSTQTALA

[1] = probe aXIP binding to arrayed compounds – biochemical, NeuroSMM set, 635/667 nm fluorescence, primary screen (AID 1119); details: small-molecule microarray, higher = more signal, called active from +8 up or from −8 down;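 further: probe is the protein aXip251-270 applied at 1 µg/mL to compound-printed slides; binding of probe to printed compounds measured as 667 nm fluorescence plus signal to noise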
[2] = probe aNOTCH3 binding on compound microarray – biochemical, small-molecule microarray, 635/667 nm fluorescence, primary screen (AID 1120); details: higher = more signal;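 further: probe is a biotin-tagged antibody raised against NOTCH3 rather than NOTCH3 protein; score merges spot fluorescence near 667 nm with spot signal to noise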
[3] = probe aNOTCH2 binding on compound microarray – biochemical, small-molecule microarray, 635/667 nm fluorescence, primary screen (AID 1121); details: higher = more signal;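 further: score merges feature fluorescence read at 667 nm with its signal to noise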
[4] = target: Carbonic anhydrase 2 (Homo sapiens) (UniProt P00918); assay: compounds binding carbonic anhydrase 2 – biochemical, small-molecule microarray, Alexa647-labelled CAII, profiling panel (AID 1122); details: CAII-A647 binding fluorescence, higher = more signal
[5] = COS7 lysate on small-molecule microarray, probe aHis, 635 nm (AID 1123); details: COS7 cell lysate, fluorescence, higher = more signal;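 further: z-score combines 667nm fluorescence intensity with signal-to-noise per printed compound spot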
[6] = probe aLAP1 signal on lysate-treated microarray – cell lysate, small-molecule microarray, COS7 lysate, primary screen (AID 1124); details: probe aLAP1, fluorescence, higher = more signal;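 further: lysate comes from COS7 cells expressing LAP1 and is applied at 0.3 µg/mL; score merges spot fluorescence near 667 nm with signal-to-noise over triplicate slides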
Sam68 (KHDRBS1) = assay: compounds binding KHDRBS1 protein – biochemical, small-molecule microarray, 635 nm fluorescence, primary screen (AID 1125); details: higher = more signal;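 further: score merges 667 nm channel intensity with signal to noise over triplicate slides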
[7] = tested on: Chordin-like protein 2 (CHRDL2); assay: compounds binding chordin-like 2 – biochemical, small-molecule microarray, 635 nm fluorescence, primary screen (AID 1126); details: fluorescence 635 nm, higher = more signal;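 further: printed compound slides probed with Chrdl2 protein at 4 µg/mL for 1 h at 4 C; score merges 667 nm emission intensity with signal to noise over three replicate slides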
[8] = target: Concanavalin-A (Canavalia ensiformis) (UniProt P02866); assay: compounds binding concanavalin A lectin – biochemical, small-molecule microarray, Alexa647 label, 635 nm, artefact control for SMM control protein annotation, primary screen (AID 1127); details: ConA-A647 binding fluorescence, higher = more signal;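 further: z combines 667 nm emission intensity with signal-to-noise across three replicate slides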
Sequence of Concanavalin-A (Canavalia ensiformis) (P02866 whole entry, looked up): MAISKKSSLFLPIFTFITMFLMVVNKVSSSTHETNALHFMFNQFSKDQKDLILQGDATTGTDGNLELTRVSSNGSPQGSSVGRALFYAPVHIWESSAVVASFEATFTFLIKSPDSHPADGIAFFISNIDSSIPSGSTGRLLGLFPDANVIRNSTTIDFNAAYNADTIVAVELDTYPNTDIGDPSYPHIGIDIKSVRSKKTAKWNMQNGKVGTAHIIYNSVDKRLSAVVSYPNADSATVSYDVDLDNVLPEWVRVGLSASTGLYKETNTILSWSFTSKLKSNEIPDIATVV

[9] = compounds binding Alexa647 anti-His antibody – biochemical, small-molecule microarray, 635 nm fluorescence, artefact control for SMM control protein annotation, primary screen (AID 1128); details: higher = more signal;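 further: score merges feature fluorescence with signal-to-noise for each printed compound spot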
[10] = tested on: Human papillomavirus type 1a E7 protein (residues 1-88); assay: HPV1a E7 small-molecule binders, primary screen, biochemical, small-molecule microarray, residues 1-88, 635 nm (AID 1129); details: small-molecule microarray binding, fluorescence 635 nm; higher = more signal
[11] = target: Focal adhesion kinase 1 (Homo sapiens) (UniProt Q05397); assay: PTK2 protein binding on printed compound slides – biochemical, small-molecule microarray, 635/667 nm fluorescence, BSA, DTT, primary screen (AID 1130); details: 635 nm fluorescence, higher = more signal;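 further: composite of spot emission at 667 nm and signal to noise over triplicate slides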
Sequence of Focal adhesion kinase 1 (Homo sapiens) (Q05397 whole entry, looked up): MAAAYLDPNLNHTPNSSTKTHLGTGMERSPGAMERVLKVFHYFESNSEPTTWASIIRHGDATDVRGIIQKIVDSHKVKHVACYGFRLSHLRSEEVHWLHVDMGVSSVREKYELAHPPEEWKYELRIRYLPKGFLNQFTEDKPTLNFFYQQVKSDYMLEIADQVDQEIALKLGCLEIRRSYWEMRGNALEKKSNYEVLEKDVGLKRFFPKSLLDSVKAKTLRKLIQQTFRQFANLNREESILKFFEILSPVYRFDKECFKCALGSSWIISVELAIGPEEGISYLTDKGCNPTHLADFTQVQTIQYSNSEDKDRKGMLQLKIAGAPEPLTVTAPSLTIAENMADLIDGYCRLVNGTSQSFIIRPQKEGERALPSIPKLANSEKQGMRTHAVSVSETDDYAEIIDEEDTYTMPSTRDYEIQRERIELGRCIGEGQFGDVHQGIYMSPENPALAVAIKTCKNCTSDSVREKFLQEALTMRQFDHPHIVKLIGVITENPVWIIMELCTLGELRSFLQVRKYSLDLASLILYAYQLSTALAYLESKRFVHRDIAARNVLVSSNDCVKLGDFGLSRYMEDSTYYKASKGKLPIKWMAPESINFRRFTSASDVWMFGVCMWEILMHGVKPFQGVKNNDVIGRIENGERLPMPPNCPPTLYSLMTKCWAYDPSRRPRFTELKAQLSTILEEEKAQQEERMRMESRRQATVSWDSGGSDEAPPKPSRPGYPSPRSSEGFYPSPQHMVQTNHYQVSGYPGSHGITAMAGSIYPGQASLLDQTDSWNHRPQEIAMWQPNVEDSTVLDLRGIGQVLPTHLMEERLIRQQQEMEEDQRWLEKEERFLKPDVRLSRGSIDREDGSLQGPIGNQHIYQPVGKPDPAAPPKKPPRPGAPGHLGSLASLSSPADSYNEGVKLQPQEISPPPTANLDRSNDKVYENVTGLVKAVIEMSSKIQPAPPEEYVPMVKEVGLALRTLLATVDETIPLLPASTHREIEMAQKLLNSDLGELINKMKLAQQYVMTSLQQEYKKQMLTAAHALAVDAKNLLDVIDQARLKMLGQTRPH

[12] = tested on: Fibrinogen (Alexa647-labelled); assay: Alexa647-fibrinogen binding to printed small molecules – biochemical, small-molecule microarray, 635/667 nm fluorescence, artefact control for SMM control-protein annotation, profiling panel (AID 1131); details: fibrinogen-A647 binding fluorescence, higher = more signal;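 further: z-score merges 667 nm fluorescence with per-spot signal-to-noise over triplicate slides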
[13] = target: Follistatin (Homo sapiens) (UniProt P19883); assay: FST protein binding to printed compounds – biochemical, small-molecule microarray, 635/667 nm fluorescence, primary screen (AID 1132); details: 635 nm fluorescence, higher = more signal
Sequence of Follistatin (Homo sapiens) (P19883 whole entry, looked up): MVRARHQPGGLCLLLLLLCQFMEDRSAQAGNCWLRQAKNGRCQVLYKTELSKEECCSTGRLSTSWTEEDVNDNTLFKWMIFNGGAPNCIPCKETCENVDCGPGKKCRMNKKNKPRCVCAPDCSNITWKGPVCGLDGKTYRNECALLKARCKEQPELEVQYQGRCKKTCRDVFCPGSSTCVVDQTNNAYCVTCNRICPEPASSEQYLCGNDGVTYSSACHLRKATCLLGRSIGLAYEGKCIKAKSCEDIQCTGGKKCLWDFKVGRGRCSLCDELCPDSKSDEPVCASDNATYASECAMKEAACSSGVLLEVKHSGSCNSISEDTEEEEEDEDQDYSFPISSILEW

[14] = target: Fibroblast growth factor 2 (Homo sapiens) (UniProt P09038); assay: basic fibroblast growth factor binding to printed compounds – biochemical, small-molecule microarray, 635/667 nm fluorescence, primary screen (AID 1133); details: FGF2, fluorescence 635/667, higher = more signal
Sequence of Fibroblast growth factor 2 (Homo sapiens) (P09038 whole entry, looked up): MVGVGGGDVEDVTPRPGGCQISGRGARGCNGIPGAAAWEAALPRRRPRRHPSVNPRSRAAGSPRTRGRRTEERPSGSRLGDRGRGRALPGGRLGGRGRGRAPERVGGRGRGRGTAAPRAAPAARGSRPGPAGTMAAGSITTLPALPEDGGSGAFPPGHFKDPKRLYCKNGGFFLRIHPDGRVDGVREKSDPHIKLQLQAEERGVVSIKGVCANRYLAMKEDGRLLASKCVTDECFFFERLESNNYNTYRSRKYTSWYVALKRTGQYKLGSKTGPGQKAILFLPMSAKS

[15] = JC-1 mitochondrial potential readout, lung cancer cells – cell-based, A549, JC-1 fluorescence, basal, 24 h, 100 nL, profiling panel (AID 1138); details: higher = more signal;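 further: A549 lung adenocarcinoma cells under basal conditions with no added stimulus; test concentration not given here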
Lefty1 = Lefty1 protein binding to printed compounds – biochemical, small-molecule microarray, 635/667 nm fluorescence, primary screen (AID 1139); details: fluorescence 635/667, higher = more signal
[16] = tested on: wheat germ agglutinin (Triticum aestivum), Alexa647-labelled; assay: Alexa647-WGA lectin binding to printed small molecules – biochemical, small-molecule microarray, 635/667 nm fluorescence, artefact control for SMM control-protein annotation, profiling panel (AID 1140); details: WGA-A647 binding, 635 nm fluorescence, higher = more signal;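 further: score merges 667 nm feature emission with signal to noise over triplicate slides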
[17] = target: Luciferin 4-monooxygenase (Photinus pyralis) (UniProt P08659); assay: inhibition of purified Photinus pyralis luciferase – biochemical, luminescence, purified enzyme, 2006 set, primary screen (AID 1141); details: purified firefly luciferase, SteadyGlo luminescence, 30 min; higher = more signal, called active from +8 up or from −8 down;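 further: cell-free assay with purified firefly luciferase at 100 ng per well in PBS; test concentration not given here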
Sequence of Luciferin 4-monooxygenase (Photinus pyralis) (P08659 whole entry, looked up): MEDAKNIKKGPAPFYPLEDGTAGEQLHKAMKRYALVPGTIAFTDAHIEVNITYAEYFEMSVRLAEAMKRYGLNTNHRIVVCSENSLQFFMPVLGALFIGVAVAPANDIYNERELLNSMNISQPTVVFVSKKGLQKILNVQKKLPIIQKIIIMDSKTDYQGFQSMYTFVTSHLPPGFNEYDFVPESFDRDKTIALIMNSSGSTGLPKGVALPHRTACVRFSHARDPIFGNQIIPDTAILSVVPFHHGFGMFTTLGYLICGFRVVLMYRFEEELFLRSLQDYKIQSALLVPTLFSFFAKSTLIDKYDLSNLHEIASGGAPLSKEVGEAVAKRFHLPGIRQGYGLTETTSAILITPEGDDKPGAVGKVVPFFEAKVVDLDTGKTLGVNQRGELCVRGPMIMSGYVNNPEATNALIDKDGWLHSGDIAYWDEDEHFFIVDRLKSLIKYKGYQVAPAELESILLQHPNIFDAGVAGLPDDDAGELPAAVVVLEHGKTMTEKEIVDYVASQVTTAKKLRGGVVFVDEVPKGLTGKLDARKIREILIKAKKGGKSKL

| SMILES | composite z-score (Albumin (Bos taurus)) | composite Z-score [1] | composite z-score [2] | composite z-score [3] | composite z-score [4] | composite z-score [5] | composite z-score [6] | composite z-score (Sam68 (KHDRBS1)) | composite z-score [7] | composite z-score [8] | composite z-score [9] | composite z-score [10] | composite z-score [11] | composite z-score [12] | composite z-score [13] | composite z-score [14] | z-score [15] | composite z-score (Lefty1) | composite z-score [16] | z-score [17] |
| --- | --- | --- | --- | --- | --- | --- | --- | --- | --- | --- | --- | --- | --- | --- | --- | --- | --- | --- | --- | --- |
| CC(C)N1C(=O)C[C@@](C(=O)NCCN2CCOCC2)(c2ccc([N+](=O)[O-])cc2)[C@H]1c1ccc(CO)cc1 | 0.408 | 1.96 (inactive) | -0.256 | -0.0836 | 0.642 | 2.2 | 1.24 | -0.395 | -1.26 | 0.257 | 2.67 | -0.886 | -0.455 | -0.591 | 0.178 | -0.588 | -0.143 | -0.516 | 0.869 | 1.42 (inactive) |
| C=CCNC(=O)[C@H]1[C@@H]2C(=O)O[C@@H](c3ccccc3)[C@@H](c3ccccc3)N2[C@@H](c2ccccc2OCCO)[C@]12C(=O)N(C(=O)OCCOC)c1ccc(C#Cc3ccc(OC)cc3)cc12 | 0.621 | -0.0052 (inactive) | -0.0613 | -0.146 | 0.609 | 1.94 | 1.1 | 1.24 | 0.0718 | 1.11 | 0.63 | 1.19 | 0.723 | 0.732 | 0.406 | 0.235 | -0.844 | 0.407 | 0.924 | -1.05 (inactive) |
| O=C(NC1CC1)[C@@H]1c2ccccc2C(=O)N(CC23CC4CC(CC(C4)C2)C3)[C@H]1c1ccc(CO)cc1 | 0.654 | -0.0662 (inactive) | 0.183 | -0.0495 | 0.388 | 2.18 | 0.99 | 1.31 | 1.16 | 1.16 | 1.17 | 1.12 | 0.476 | 0.919 | 1.44 | 1.28 | 0.0467 | 1.33 | 0.33 | 0.7 (inactive) |
| COc1ccc([Si](C)(C)[C@@H]2[C@@H](CC(=O)N3CCC[C@H]3CO)O[C@]3(C(=O)N(Cc4ccc(N5CCOC5=O)cc4)c4ccccc43)[C@H]2C)cc1 | 0.746 | 0.408 (inactive) | -0.0362 | -0.136 | 0.408 | 1.02 | 0.373 | 1.31 | 0.509 | 0.884 | 1.02 | 0.783 | 0.939 | 0.867 | 0.441 | 0.672 | 0.735 | 0.646 | 0.471 | -1.83 (inactive) |
| COc1ccc([Si](C)(C)[C@H]2[C@H](CCO)O[C@@]3(C(=O)N(Cc4cccc(N5C(=O)c6ccccc6Oc6ccccc65)c4)c4ccccc43)[C@@H]2C)cc1 | 0.446 | 0.142 (inactive) | -0.0647 | -0.147 | 0.287 | 0.575 | 0.755 | 0.499 | -0.122 | 0.843 | 0.551 | 0.838 | -0.065 | 0.327 | -0.424 | 0.649 | 0.302 | -0.351 | 0.805 | 0.0939 (inactive) |
| CC(=O)c1ccc(C(O)C2C=CC3C(=O)N(c4ccccc4)C(=O)C3N2Nc2ccc(C(C)C)cc2)cc1 (stereo not given) | 0.0031 | -0.275 (inactive) | 0.247 | 0.216 | 0.666 | 1.97 | 0.463 | 1.13 | -0.185 | 1.13 | 0.779 | 1.23 | 0.329 | 0.939 | 1.13 | 1.1 | 0.678 | -0.212 | 1.17 | -1.41 (inactive) |
